Source: PubChem BioAssay (National Center for Advancing Translational Sciences (NCATS))
A549 viability = Nrf2 qHTS screen for inhibitors: counterscreen for cytotoxicity | A549 ARE-Fluc cells, CellTiter-Fluor viability, 18-24 h | AID 504648, 2011 | Potency, µM (series often up to 46 µM), inactives show top-dose activity change, negative = cytotoxicity, most hits filed as inhibitors | 390,000 tested, 0.16% active; further: on the % scale 0 is the no-effect control and ±100 the full control effect
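A549 ARE-Fluc cells in 5% FBS OPTI-MEM, 5000 cells/well, rested 2 h then exposed to compounds in concentration-response for 18-24 h at 37 °C. Viability by CellTiter-Fluor fluorescence (Ex 405/Em 525) after 30 min; luciferase luminescence (BugLite, 15 min, RT) read afterwards.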
Nrf2 inh = Nrf2 qHTS screen for inhibitors. 360,000 tested, 2.1% active. Potency, µM (series often up to 46 µM), for inactives: top-dose activity change, negative = inhibition, actives largely listed as inhibitors. AID 504444, 2011. A549 ARE-Fluc reporter, luciferase luminescence, 18-24 h; further: on the % scale 0 is the no-effect control and ±100 the full control effect; nearly all actives have a fitted effect of over 60% in size
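Nrf2 activity is the BugLite luminescence, read 15 min after reagent at room temperature, following CellTiter-Fluor cytotoxicity readout (30 min, 37C). Compound titrations were applied for 18-24 h to 5000 A549 ARE_Fluc cells/well in 5% FBS OPTI-MEM.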
ATXN2 expr inh = Primary qHTS for Inhibitors of ATXN expression; 360,000 tested, 0.72% active; AID 1745845, 2022; Potency, µM (doses to about 57 µM), for the others: at the highest dose activity change, negative = inhibition, hits mostly inhibitors; HEK-293 ATXN2-luciferase reporter, luminescence, 24 h; further: on the % scale 0 is the no-effect control and ±100 the full control effect; nearly all actives have a fitted effect of over 55% in size
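qHTS (up to 57 uM final) was run with 24 h compound exposure of reporter cells at 37 °C. Each well was multiplexed: SteadyGlo luminescence measured ATXN2-luciferase expression after a fluorogenic Gly-Phe-AFC viability readout (25 uM final).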
ATXN viability = Viability Counterscreen for Primary qHTS for Inhibitors of ATXN expression; 400,000 tested, 0.49% active; Potency, µM (titrated, usually from 56.7 µM), actives largely listed as cytotoxic; S2 cells (HEK-293 line with an ATXN2-luciferase reporter) viability, CellTiter-Fluor protease fluorescence, 24 h; further: nearly all actives have a fitted effect of over 40% in size
TGFb SMAD3 inh = qHTS for Inhibitors of TGF-b | HepG2 CAGA-GFP TGF-b/SMAD3 reporter, GFP fluorescence, 18 h; TGF-beta stimulated, 500 pg/mL final | Potency, µM (series often up to 46.1 µM), without a hit: at the highest dose activity, negative = inhibition, hits mostly inhibitors | 410,000 tested, 1.2% active; further: on the % scale 0 is the no-effect control and ±100 the full control effect; nearly all actives have a fitted effect of over 65% in size
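Inhibition of TGF-beta-driven CAGA-GFP reporter expression in HEPG2 cells is measured by cellular GFP fluorescence after 18 h stimulation with 500 pg/mL recombinant TGF-beta in 1% FBS medium at 37 degrees C.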
HepG2 viability = qHTS for Inhibitors of TGF-b: Cytotox Counterscreen; 410,000 tested, 0.76% active; HepG2 CAGA-GFP viability, ATP luminescence, 18 h; Potency, µM (highest dose often 46.1 µM), for the others: top-dose activity change, negative = cytotoxicity, hits mostly cytotoxic
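HepG2 CAGA-GFP cells (1000/well, DMEM with 1% FBS) received compound, then TGF-beta at 500 pg/mL final, and were incubated 18 hours at 37 degrees C. Viability was read by CellTiter-Glo luminescence. Media-only wells were set as complete cell-killing and DMSO as no toxicity.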
Starred values were filed as active, the others as inactive; i = inactive; ? = inconclusive; . = no result shown; ! = repeats disagree; [ ] = another dose, or the depositor's remark. Hits are enriched below; roughly 3.8% of the tested compounds scored in any of these assays. The call rests on the fitted dose curve; in most records, active means well fitted curve in the direction sought with a large enough effect; inconclusive means small, poorly fitted or top-dose-only effect, or another doubt; inactive means no such curve, though single readings can be large; an effect the other way counts as inactive or inconclusive. Potency means the concentration at half of the fitted maximal effect.

SMILES	A549 viability	Nrf2 inh	ATXN2 expr inh	ATXN viability	TGFb SMAD3 inh	HepG2 viability
COc1cc(Cn2ncc3c4sc(C)cc4n(C)c3c2=O)cc(OC)c1	-1%	16%	.	.	.	.
CN(C)C(=S)SCC(=O)Nc1ccc(Cl)cc1Cl	2%	-9%	22%	?	0%	-6%
O=C(/C=C/Sc1ccccc1)c1ccccc1	-6%	?	?	.	10µM*	16µM*
COc1ccccc1NC(=O)c1cc2c([nH]c1=O)CC(C)(C)CC2=O	-4%	10%	14%	i	0%	5%
Cc1cccc(-c2[nH]c(C(C)(C)C)nc2-c2ccc3c(c2)OCO3)n1	.	.	15µM*	.	.	.
Cc1nc(N/N=C/c2ccc(O)cc2O)cc(N2CCOCC2)n1	2%	21µM*	?	i	38%	-39%
CCCN1C(=O)c2ccccc2NC1c1ccc(OC)c(COc2cccc(OC)c2)c1 (stereo not drawn)	-19%	?	.	.	5%	-18%
O=C(O)c1cc2ccccc2c2c1C(=O)c1ccccc1-2	.	.	.	i	-5%	-2%
COc1cccc(CNC(=O)c2ccc(-c3nc(CS(=O)(=O)c4ccccc4)c(C)o3)cc2)c1	7%	23µM*	-16%	i	-29%	-40%
CCc1ccc2occ(CC(=O)Nc3c(C(=O)Nc4ccc(C)cc4)oc4ccccc34)c2c1	0%	?	27%	i	13%	16µM*
C(=N\n1cnnc1)/c1cn(Cc2ccccc2)c2ccccc12	-3%[1.84 µM]	-29%	-16%	i	13µM*	-74%
COCOCCn1cc(CN2CCS(=O)(=O)N(Cc3ccc(-c4ccc(Cl)c(Cl)c4)cc3)C(C)C2=O)nn1 (stereo not drawn)	.	.	28µM*	.	?	-109%
COc1cc2sc3ccc(C#Cc4ccccn4)cc3c(=O)c2cc1OC	3%	2%	-3%	?	12%	-25%
CC(C)(C)c1nnc(NC(=O)C2CCN(c3ncccn3)CC2)s1	-1%	.	13%	i	-2%	-9%
COCCNC(=O)C1(C)CCCN(C(=O)c2cc(OC)c(OC)c(OC)c2)C1 (stereo not drawn)	.	.	12%	i	0%	-1%
CC(=O)Nc1ccc(Oc2sc(C(=O)c3ccccc3)c(N)c2C#N)cc1	?	.	-2%	i	10µM*	-3%
COC(=O)c1ccccc1NC(=O)CN1CCC(n2nnc3cc(C(F)(F)F)ccc32)CC1	6%	-6%	-20%	i	0%	-23%
CN(C)CCNC(=O)/C(=C/c1ccc(-c2ccc(Cl)cc2)o1)NC(=O)c1ccccc1	7%	5%	-18%	i	?	16µM*
COc1ccc(-c2cc(=Nc3c(C)n(C)n(-c4ccccc4)c3=O)c3ccccc3o2)cc1	-5%	?	3%	i	-11%	-27%
O=C(Nc1ccc(Cl)c(C(F)(F)F)c1)C(Cc1ccccc1)NS(=O)(=O)c1ccc(Br)s1 (stereo not drawn)	1%	13%	-9%	i	-6%	-12%
CCc1c(C)nc(SCCOc2ccc(OC)cc2)[nH]c1=O	3%	8%	3%	i	4%	0.32µM*
Cc1ccc(NC(=O)CSc2nnc(C3CC3)n2C)cc1S(=O)(=O)N1CCCCC1	-12%	15µM*	.	i	?	6%
O=C(CCCn1c(=O)[nH]c2ccc(Br)cc2c1=O)N1CCN(c2cccc(Cl)c2)CC1	?	-15%[9.27 µM]	-28%	i	5µM*	-28%
O=C(c1ccc(Cl)cc1)N1CCN(c2ccnc3cc(Cl)ccc23)CC1	?	21µM*	?	i	?	2%
COc1ccc(C2Nc3ccccc3C(=O)N2Cc2ccccc2)cc1COc1ccc(C)cc1 (stereo not drawn)	2%	-8%	.	.	.	.
SMILES	A549 viability	Nrf2 inh	ATXN2 expr inh	ATXN viability	TGFb SMAD3 inh	HepG2 viability
Cc1ccc(Cn2c(CO)cnc2SCC(=O)Nc2ccc(C)c(Cl)c2)cc1	-5%	?	0%	?	?	-31%
CC(=O)c1ccc(OCC(=O)NC(=O)NC2CCCC2)cc1	.	.	.	i	-3%	-25%
CC(=O)N1CCCc2cc(S(=O)(=O)N3CCCC(C(=O)N4CCN(c5cc(C)ccc5C)CC4)C3)ccc21 (stereo not drawn)	-10%	7.3µM*	20µM*	25µM*!	13µM*	-4%
Cc1ccc(C(C)C)c(OCC(O)CN2CCN(c3ccccc3F)CC2)c1 (stereo not drawn)	0%	6%	.	.	16µM*	-54%
CC(=O)c1ccc(/C=C/c2nc3ccccc3n2C)o1	1%	?	11%	.	-5%	-6%
COc1ccc(C2Nc3ccccc3C(=O)N2Cc2ccccc2)cc1COc1cccc(C)c1 (stereo not drawn)	-3%	-21%	.	.	.	.
Cc1cc(=O)oc2c(C)c(OC3CCCCC3=O)ccc12 (stereo not drawn)	-2%	7%	24%	i	0%	-7%
COC(=O)[C@]12CCC(C)(C)C[C@@H]1[C@@H]1C(=O)C=C3[C@@]4(C)C=C(C#N)C(=O)C(C)(C)[C@@H]4CC[C@@]3(C)[C@]1(C)CC2	.	.	1.7µM*	2.5µM*	.	.
Cc1nc(-c2ccc(C(=O)Nc3cccc(Br)c3)cc2)cs1	?	12µM*	.	i	-2%	-34%
CCOC(=O)CCC(NC(=O)c1ccc(Nc2nc3ccccc3nc2C(=O)OCC)cc1)C(=O)OCC (stereo not drawn)	-1%	5%	27µM*	30µM*	-3%	15%
COc1ccccc1NC(=O)c1ccc(S(=O)(=O)N2CCOCC2)cc1	-7%	-13%	0%	i	-13%	-7%
CCCCn1c(SCC(=O)NNC(=O)c2ccccc2)n[nH]c1=O	-8%	0%	.	i	17%	-11%
O=C(c1cccc(Cn2cccn2)c1)N1CCC(n2c(C3CCCO3)nc3cc(C(F)(F)F)ccc32)CC1 (stereo not drawn)	.	.	.	i	.	.
Cc1nn2c(NCc3ccccn3)cc(C(C)C)nc2c1-c1ccccc1	-28%	?	.	?	11µM*	-61%
Cc1ccc(-n2nc3c(=O)n(C(C)C(=O)NCc4ccc(Cl)cc4)nc(C)c3c2C)cc1 (stereo not drawn)	-19%	10µM*	-38%	i	?	-20%
C/C(=N/NC(=O)c1ccncc1)C(=O)O	.	.	8%	i	.	.
O=C(CN1CCCCC1)NCC(=O)Nc1ccc(F)c(F)c1F	-8%	-10%	-7%	i	-4%	-12%
O=C(c1ccc2c(=O)n(CCc3ccccc3)c(=O)[nH]c2c1)N1CCN(c2ccc(Cl)cc2)CC1	4%	?	-20%	?	4.5µM*	-20%
